In PubChem BioAssay AID1508600 (Functional Genomics Laboratory (NCATS/FGL), 2020):
About 3,700 (7%) of roughly 53,000 sequences were called active.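 The calls were made as follows: active = gene knockdowns whose robust z-score for IL-1 alpha signal is at least 2 or at most -2, so actives lie on both sides; inactive = the rest.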 The full list was thinned out, with actives kept by preference.

Assay: Components of the Cytosolic LPS Sensing Pathway: Gene Identification via Genome-wide siRNA Screen;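 also: robust z of the log signal after scaling to non-targeting control siRNA wells of the plate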
Details: RAW264.7 macrophages, IL-1a HTRF, actives lie on both sides, screened at 100 nM (by protocol), cells primed 5 h with Pam3CSK4 first
Summary of the method: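 RAW264.7; siRNA 100 nM final, RNAiMAX, 48h 37 degrees C; Pam3CSK4 5 h; LipidA + TransIT-TKO 24 h; IL-1a HTRF; CellTiter-Glo viability; robust z vs negative-control median.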

Sequence	z-score
GCCACUCUUUAAGAAUCUATT against Abcf1	-0.552 (inactive)
GGAUCUGUGAGAAUCAUAGTT against Rabgap1l	-2.24 (active)
GGAAGAAGAAGGAGCUAGATT against Slu7	-2.2 (active)
GGCAGUGUACAUCUGGAUATT against Olfr611	1.85 (inactive)
GGGAAAUGAGUUUCUACCGTT against Ebna1bp2	-0.891 (inactive)
CCAUACAUAUAGACAAUCCTT against AY358078	0.796 (inactive)
GCAUUACCAAAAGCAGUCUTT against Lyn	-1.46 (inactive)
GGAUAUUUCAGUUGGCGGGTT against Lama2	-0.158 (inactive)
GGAGAUCUCCUCAGCCACATT against Gemin4	-2.14 (active)
UAAGGCCAUCUAGUGGAGATT against C8g	-0.199 (inactive)
GCCAACAGAAAUAAGCCUUTT against Sorcs1	0.221 (inactive)
CCUAUCUUUUCCCUACAUGTT against Cyp4a31	2.01 (active)
GAAUGCUCUGAGACUUUUATT against Cd300c2	-2.48 (active)
GCAUAUUACACAGCACUAGTT against Itgbl1	-0.802 (inactive)
GGUAACCAAAACAAUUCUGTT against Cog8	-0.00241 (inactive)
GGAGAACCAGAUCCUGAUCTT against Mypop	0.511 (inactive)
GGUUGUGAAUGUAAGUGAGTT against Entpd1	-0.787 (inactive)
CGGAGCAUGAGCCAGAUAUTT against Eipr1	-0.266 (inactive)
CGAACCAUAGCUAGCUCCATT against Klhdc8b	-0.869 (inactive)
GGAUCUGUCUACUUUUCCUTT against Hikeshi	0.777 (inactive)
GCUCACCUGAGUCAAUGAUTT against Nr5a2	-2.25 (active)
CCCUCUAUCAGUUACCCUGTT against Mcpt2	0.686 (inactive)

Sequence	z-score
GGACUUCAGCAACUAUAGUTT against Ggt7	-0.631 (inactive)
GGAUUUCUCGGAAGUCGAGTT against Cd3e	0.517 (inactive)
GGUUCUUUCCAAACAAGAGTT against Evc	1.1 (inactive)
GCCUUUCAUACAUUCAACATT against Olfr313	-1.49 (inactive)
GGAGAGUUACGACGUAUUCTT against Ckb	0.23 (inactive)
GGCUGAAGACACUGAACACTT against Olfr643	-2.51 (active)
GCGAACCCUAAGUAAGAAGTT against U2surp	-0.989 (inactive)
GGAUAACAGCAAGCUGGCGTT against Taldo1	-0.585 (inactive)
GGAAUUAACAGAGAAGAAATT against Rgs13	-0.848 (inactive)
GGAUCUACGUAGCAUUUCATT against Mis12	0.237 (inactive)
GCCUUUGUGUUACAAUAUGTT against Fermt2	0.487 (inactive)
GGUGUGUGGUGUUAAAAAATT against Mybph	-0.81 (inactive)
GGAAAUCUGAGUGUGCACUTT against Pcdhgb1	1.45 (inactive)
GGUCAUCAGUGAUCAGUCATT against Mre11a	-1.33 (inactive)
CCCAGGUAGUAUACAAGGUTT against Pcdh1	2.42 (active)
GGCUUUAAGAAUGUAUCGCTT against Dpp3	-0.751 (inactive)
GGAUCCCAUUAGAAAGAAATT against Cbx2	0.316 (inactive)
GGAAAAGCCUACUUCAAAATT against Efcab7	0.9 (inactive)
GCUUGUGAGUGGAACUUUCTT against Mcm6	0.62 (inactive)
GGACGAGUCACACUUUGGATT against Cdyl2	-0.328 (inactive)
GGCCAUUGGACACAGAAUCTT against Rpl35a	2.28 (active)
GGUUAAAUCCCUGAUGUAUTT against Ptdss1	-0.613 (inactive)

Sequence	z-score
GCUUUUGGACUGAAUCUCATT against 2210016L21Rik	2.78 (active)
GGAGAAGCUAUGGUAUUACTT against Apc2	-0.798 (inactive)
CCGAGAACAGUUGAAGAAGTT against Srbd1	0.174 (inactive)
GCCGUAUCACCCUAAACUATT against Pxylp1	2.05 (active)
GGUUGGAGAUCUCAUCUAUTT against Exosc3	0.699 (inactive)
CCAGACAUCGUGCUUUACATT against Chrna3	1.42 (inactive)
GGUGGACUUGUACCUCUUCTT against Tnks	-0.0808 (inactive)
GGAGAGAAAAAAGUCUCUCTT against Olfr66	2.55 (active)
GCAACUUGGCUACAAUUACTT against Dct	0.987 (inactive)
GCUAUUUUCGUCACUUUCUTT against Tssk1	0.494 (inactive)
GGCUGAAUAAAAUAAGUGUTT against Adra1a	-1.1 (inactive)
GCUGUCAGACUAAAGAUAUTT against Mmd	-0.733 (inactive)
GGGCAACAUUUUUCAGUGCTT against Prox1	0.722 (inactive)
GGACAAGAAUUGGAACAAATT against Zfp84	1.43 (inactive)
CGCAGGUAAUUUGUUUGUGTT against Mtnr1b	1.16 (inactive)
GGAGAUUGAACAGUCAAACTT against Pex5	3.01 (active)
GCUACCUGCGACAAGAAAUTT against Defb23	-0.79 (inactive)
GGUGGACAAGCAAGUCUAGTT against Ube2o	1.97 (inactive)
CCUCAUGCUAGCCUCAUGATT against Actg1	-0.214 (inactive)
GGUUUUCAAAGUCCUGAAUTT against Myo3a	-1.96 (inactive)
GGCACAUUCAUAGAACAAGTT against Znrd1as	2.01 (active)
GCUAUCUCCACUCUGAGUCTT against Spryd4	-0.342 (inactive)

Sequence	z-score
GGAAAUGACAAGUAUGAAGTT against Gria4	-1.33 (inactive)
GGGUGUCUUUCCUGUGUGATT against Pkmyt1	-0.804 (inactive)
GCAUAUGCGAACAGUAAAATT against Rab28	-0.182 (inactive)
GGAACCAAGGAUGUGAAAGTT against Rab13	-2.17 (active)
GGUUGGAUUCCUGAUAUUATT against Moxd2	-0.22 (inactive)
GGGAAGAAAUCAACGAUAATT against Gpa33	-0.0673 (inactive)
CCACACCUUCAAAGCGAGATT against L3mbtl4	-0.104 (inactive)
GGACCUAAGCAUUUUACAUTT against Traf2	-0.143 (inactive)
GGUGGUUAUGAUCUAUGAUTT against Dazap1	-1.43 (inactive)
GGUUUCUGUUUUGUCACACTT against Slc22a13b	-0.535 (inactive)
CGGUUCUUCCAUCAAAUGGTT against Prodh	1.07 (inactive)
CGCUCUUUCAGCACAAGAATT against Zfp422	-1.57 (inactive)
GUCUUAUACACGUGUGGACTT against Cklf	-0.198 (inactive)
CCAGUGCGUCACUCAGUAATT against Ssmem1	-1.11 (inactive)
GGGUCAUUGGUAGCAACGATT against Oas1g	-2.9 (active)
GGCAGUAAUAGGAGACCAUTT against Ces1d	2.76 (active)
GGAAAAAUUGCUUCUGACCTT against Rad51b	-1.17 (inactive)
GUUACAGCUGCCUUUGUUUTT against Olfr893	-2.49 (active)
GGUGGAAGACUUCAGUGAATT against Clgn	0.384 (inactive)
GCUUCAGACGUAAUUUACUTT against Morc1	0.751 (inactive)
CGCCUUCCUUCAACACGCATT against 1700049L16Rik	-1.12 (inactive)
CCUGGUAACCUGCUAAAAGTT against Gm5124	1.24 (inactive)

Sequence	z-score
GUUCCACCAGAUUUUCUAATT against Vmn1r28	2.6 (active)
GGGCUGAAGUGAAACCAGATT against D930048N14Rik	0.415 (inactive)
GGAUCAUUGACAGUGAAUATT against Blk	-1.35 (inactive)
GGUUUGUCAACAAGUGUCATT against Dicer1	-2.17 (active)
GCGAUAAGCAGAAUGGCAGTT against 8030462N17Rik	-0.9 (inactive)
GGGUGCUGUCAACAUAUGATT against Gabrq	0.67 (inactive)
AAGGUUUGGAAACUCAUUGTT against Zbtb25	-1.77 (inactive)
CGAAGAGAAGUUAUUUGUATT against Mrps23	1.19 (inactive)
GGCCAUCUUUGACAGUGCUTT against Dnah1	1.11 (inactive)
GCAGUAGCGACGAAGGAUGTT against Rnf113a2	-2.12 (active)
CCUGCUAAACCUGGACCAUTT against Hic1	1.61 (inactive)
GGAACUAGAAGAAAUGUUATT against Mrps9	0.768 (inactive)
GCAUGUUUGGAUUGCUAUUTT against Olfr653	0.999 (inactive)
GCCCUGUGCUUGGCAACAUTT against Ssbp3	-2.36 (active)
GGAGAUGAAAAAAACGAGCTT against Rxylt1	-0.222 (inactive)
GGUGAAGAUCUGAUAAGAATT against Epb41	-1.44 (inactive)
GGCCCUCUGAGAUUAAUGUTT against Nfkbid	2.58 (active)
GCAUAACUUAAACUGCUCATT against Zfp12	1.91 (inactive)
GGUGGCCAUCAAGAAGAUATT against Mapk7	-0.749 (inactive)
CCACACACUGAUCAACGUGTT against Unc93b1	0.336 (inactive)
